miR-122 inh: miR-122 suppressors via Renilla sensor increase, primary screen, cell-based, Huh7 psiCHECK-miR122, Renilla luciferase, single point; 48 h; activation, % at 12.5 µM; 0.14% of 340,000 active;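 active = mean activation of 30% or more, with every replicate also reaching 30%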;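 note: higher luciferase signal means stronger suppression of miR-122 activity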
Of the large screens only hits and unclear results are named; the others gave an inactive call. The entries come from a sample that favours hits as a whole.

C[C@H]1CN([C@@H](C)CO)S(=O)(=O)c2ccc(-c3cncnc3)cc2O[C@@H]1CN(C)C(=O)Cc1cccnc1	none
CNC[C@H]1Oc2cc(C#Cc3cccc(F)c3)ccc2S(=O)(=O)N([C@H](C)CO)C[C@@H]1C	none
CC(C)C#Cc1ccc2c(c1)O[C@H](CN(C)C(=O)c1ccncc1)[C@@H](C)CN([C@@H](C)CO)S2(=O)=O	miR-122 inh 41
COCC#Cc1cnc2c(c1)C(=O)N([C@H](C)CO)C[C@@H](C)[C@@H](CN(C)C(=O)Cc1ccccc1)O2	none
CCC(=O)N(C)C[C@H]1Oc2ncc(C#Cc3ccc(OC)cc3)cc2C(=O)N([C@H](C)CO)C[C@H]1C	none
CCC(=O)Nc1ccc2c(c1)OC[C@H](C)N(C(=O)c1ccccn1)C[C@H](C)[C@@H](OC)CN(C)C2=O	none
Cc1ccc(S(=O)(=O)N(C)C[C@H]2Oc3ccc(NC(=O)Nc4ccc(C(F)(F)F)cc4)cc3C(=O)N([C@H](C)CO)C[C@H]2C)cc1	none
COc1ccc(S(=O)(=O)N(C)C[C@H]2Oc3ccc(NC(=O)Nc4ccc(C(F)(F)F)cc4)cc3C(=O)N([C@H](C)CO)C[C@H]2C)cc1	none
C[C@H](CO)N1C[C@H](C)[C@H](CN(C)S(=O)(=O)c2ccccc2)Oc2ncc(C#Cc3ccccc3F)cc2C1=O	none
C[C@H]1CN([C@@H](C)CO)C(=O)c2cc(C#CCc3ccccc3)cnc2O[C@H]1CN(C)CC1CCOCC1	none
C[C@H](CO)N1C[C@H](C)[C@H](CN(C)C(=O)c2cccc(F)c2)Oc2ncc(-c3cccc(F)c3)cc2C1=O	none
C[C@@H]1CN([C@H](C)CO)C(=O)c2cc(/C=C/c3ccccc3)cnc2O[C@@H]1CN(C)C(=O)c1cccnc1	none
COc1cccc(NC(=O)N(C)C[C@H]2Oc3ncc(C#Cc4ccccc4)cc3C(=O)N([C@@H](C)CO)C[C@H]2C)c1	none
CCN(CC)CCOc1cccc(C(C)C)c1	miR-122 inh 36
COc1ccc(NC(=O)N(C)C[C@H]2Oc3ncc(C4=CCCC4)cc3C(=O)N([C@H](C)CO)C[C@H]2C)cc1	none
CNC[C@H]1Oc2cc(-c3cccc(F)c3)ccc2S(=O)(=O)N([C@H](C)CO)C[C@@H]1C	none
CCOC(=O)CCS(=O)(=O)c1nc(-c2ccccc2)cc(C(F)(F)F)n1	miR-122 inh 51
CCc1ccccc1NC(=O)CN(C)C(=O)Cn1ncc(Cl)c(Cl)c1=O	miR-122 inh 63
COc1ccc(C#Cc2ccc3c(c2)O[C@H](CN(C)C)[C@@H](C)CN([C@H](C)CO)S3(=O)=O)cc1	none
CCC(=O)N(C)C[C@H]1Oc2ncc(C#Cc3cccnc3)cc2C(=O)N([C@H](C)CO)C[C@@H]1C	none
C[C@H](CO)N1C[C@H](C)[C@@H](CN(C)S(=O)(=O)c2ccc(F)cc2)Oc2ncc(/C=C/c3ccccc3)cc2C1=O	none
C[C@H](CO)N1C[C@H](C)[C@@H](CN(C)C(=O)C2CCC2)Oc2ncc(C#CC3CCCC3)cc2C1=O	none
C[C@H]1CN([C@@H](C)CO)C(=O)c2cc(C#CC3(O)CCCC3)cnc2O[C@@H]1CN(C)S(=O)(=O)c1ccccc1	none
Cc1ccc(-c2ccc3c(c2)O[C@@H](CN(C)Cc2cccc(C(=O)O)c2)[C@H](C)CN([C@H](C)CO)S3(=O)=O)cc1	none
COc1cccc(S(=O)(=O)N(C)C[C@@H]2Oc3ncc(-c4ccc(F)cc4)cc3C(=O)N([C@H](C)CO)C[C@@H]2C)c1	none
C[C@@H]1CN([C@@H](C)CO)C(=O)c2cc(C#CCc3ccccc3)cnc2O[C@@H]1CN(C)Cc1cccc(C(=O)O)c1	none
C[C@H](CO)N1C[C@H](C)[C@@H](CN(C)CC2CCOCC2)Oc2cc(Br)ccc2S1(=O)=O	none
C[C@@H]1CN([C@@H](C)CO)S(=O)(=O)c2ccc(-c3ccncc3)cc2O[C@@H]1CN(C)C(=O)C1CC1	none
CC(C)CC#Cc1cnc2c(c1)C(=O)N([C@@H](C)CO)C[C@@H](C)[C@H](CN(C)C(=O)Nc1cc(F)ccc1F)O2	none
COc1ccc(CN(C)C[C@@H]2Oc3c(NC(=O)C4CCCCC4)cccc3C(=O)N([C@H](C)CO)C[C@H]2C)cc1	none
CO[C@H]1CN(C)C(=O)c2ccc(NC(=O)Nc3cccc(F)c3)cc2OC[C@@H](C)N(C)C[C@H]1C	none
C[C@H]1CN([C@@H](C)CO)C(=O)c2cc(C#Cc3ccc(F)cc3)cnc2O[C@H]1CN(C)C(=O)c1ccccc1F	none
C[C@@H]1CN([C@@H](C)CO)S(=O)(=O)c2ccc(Br)cc2O[C@@H]1CN(C)S(C)(=O)=O	none
CCC(=O)N1C[C@H](C)[C@@H](OC)CN(C)C(=O)c2ccc(NS(C)(=O)=O)cc2OC[C@H]1C	none
CCC(=O)N(C)C[C@H]1Oc2cc(C#Cc3ccccc3)ccc2S(=O)(=O)N([C@@H](C)CO)C[C@H]1C	miR-122 inh 48
Cc1c(NC(=O)/C=C/c2cn(-c3ccccc3)nc2-c2ccccc2)c(=O)n(-c2ccccc2)n1C	miR-122 inh 37
Cc1ccc(-c2cnc3c(c2)C(=O)N([C@@H](C)CO)C[C@@H](C)[C@H](CN(C)C(=O)Cc2cccnc2)O3)cc1	none
